# In PubChem BioAssay:
# Several values for one entry are separate records, joined by “and”; a condition that tells them apart may be missing. Equal values may be shown once. Activity calls are given as the source filed them. Unless noted, no rule for the calls is given here.
# Legend:
# [1] = growth inhibition, single agents and combos, LFS_MB_1R, cell-based, cisplatin or BGB combos, synergistic combos for chromothripsis tumors (AID 1671452; in the data active = inhibition above about 80%;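 also: cells exposed for 96 hours before readout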); conditions: LFS_MB_1R medulloblastoma cells, stronger effect = higher value
# [2] = growth inhibition, single agents and combos, CRL2098, cell-based, BGB or cisplatin IC20 combos, synergistic combos for chromothripsis tumors (AID 1671454; in the data active = inhibition above about 80%;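 also: cells exposed for 96 h before readout; 0% = vehicle DMSO and 100% = killing by high DMSO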); conditions: CRL2098 osteosarcoma cells, drug combinations, stronger effect = higher value
# [3] = growth inhibition, single agents and combos, HD-MB03, cell-based, BGB or cisplatin IC20 combos, synergistic combos for chromothripsis tumors (AID 1671455; in the data active = inhibition above about 83%;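 also: 0% = vehicle DMSO and 100% = high DMSO as cytotoxic control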); conditions: HD-MB03 medulloblastoma cells, stronger effect = higher value
# [4] = growth inhibition, single agents and combos, UWB1.289, cell-based, BGB or cisplatin combos, synergistic combos for chromothripsis tumors (AID 1671456; in the data active = inhibition above about 80%;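 also: cells exposed to compound for four days; 0% = vehicle DMSO and 100% = killing by high DMSO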); conditions: UWB1.289 ovarian carcinoma cells, stronger effect = higher value
# [5] = growth inhibition, single agents and combos, LFS_MB_2R, cell-based, cisplatin combos, synergistic combos for chromothripsis tumors (AID 1671457; in the data active = inhibition above about 80%;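 also: cells exposed to compound for four days before readout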); conditions: LFS_MB_2R medulloblastoma cells, stronger effect = higher value
# [6] = growth inhibition, MDA-MB-436, cell-based, BGB or cisplatin combos, synergistic combos for chromothripsis tumors (AID 1671458); conditions: MDA-MB-436 breast carcinoma growth inhibition, drug combinations, stronger effect = higher value;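 also: cells exposed for 96 hours; 0% = vehicle DMSO and 100% = killing by high DMSO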
# [7] = UWB1.289_BRCA1 ovarian cancer growth, cell-based, BGB or cisplatin combinations (AID 1671459; in the data active = inhibition above about 80%); conditions: UWB1.289 BRCA1 ovarian carcinoma, drug combinations, stronger effect = higher value
# [8] = drug combination toxicity in non-malignant astrocytes – cell-based, BGB or cisplatin IC20 combos, cytotoxicity control for chromothriptic childhood tumor combination screen (AID 1671460; in the data active = inhibition above about 80%;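 also: cells exposed to compounds for 96 hours before viability readout; 0% = vehicle and 100% = killing control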); conditions: Human astrocytes, viability inhibition, drug combinations, at 0.5 µM, stronger effect = higher value
# [9] = BT084 cell growth, single and combined drugs, ICGC_MB145, cisplatin and BGB IC40 combos (AID 1671461; in the data active = inhibition above about 80%;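 also: cells exposed to drugs for 96 hours; 0% = vehicle DMSO and 100% = high DMSO full killing control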); conditions: BT084 medulloblastoma cells, drug combinations, stronger effect = higher value
# [10] = RCMB18 cell growth, single agent and combined, cisplatin and BGB IC40 combos (AID 1671462; in the data active = inhibition above about 80%;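 also: cells exposed to compound for four days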); conditions: RCMB18 medulloblastoma cells, stronger effect = higher value
# [11] = CRL1545 cell growth, single agent and combined, cisplatin and BGB IC20 combos (AID 1671464; in the data active = inhibition above about 80%;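 also: cells exposed to compound for 96 hours before readout; 0% = vehicle DMSO and 100% = high DMSO killing control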); conditions: CRL1545 osteosarcoma cells, stronger effect = higher value
# [12] = tested on: Hepatitis C virus NS3 helicase; experiment: blockers of NS3h binding to ssDNA – biochemical, fluorescence polarization, LOPAC1280 library, primary screen (AID 687035; in the data active = inhibition above about 37%); conditions: Purified HCV NS3 helicase, Cy5-dT15 ssDNA binding fluorescence polarization; stronger effect = higher value; concentration not given here
# [13] = compounds altering Cy5-DNA-NS3h complex signal – biochemical, LOPAC1280, artefact control for HCV NS3 helicase inhibitor project (AID 687037); conditions: Cy5-DNA-NS3h complex fluorescence interference counterscreen
# [14] = liver-stage malaria parasite load reduction – cell-based, known kinase inhibitor set, luminescence, hepatoma host viability (AID 624392); conditions: Plasmodium liver stage in hepatoma cells, luciferase luminescence, concentration not given here; liver cell % of control: measured here: host liver cell viability; parasite % of control: stronger effect = lower value;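 also: infected cells incubated roughly two days before readout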
# [15] = blockers of cellular phospholipid synthesis – cell-based, LOPAC library, screen 4, primary screen (AID 1347384); conditions: animal cells, phospholipid biosynthesis inhibition screen; at 10 µM
# [16] = measured here: combination with cisplatin, at 0.5 µM
# [17] = measured here: combination with cisplatin, at 5 µM
smiles,measurement,setting,value
O=c1[nH]cnc2ccccc12,inhibition,[1]; at 0.5 µM,-18.8% (inactive)
same,inhibition,"[1]; measured here: combination with BGB IC40, at 0.05 µM",-25.1%
same,inhibition,[1]; [16],-17.4%
same,inhibition,[1]; [17],-38.3%
same,inhibition,[2]; at 0.5 µM,-61.6% (inactive)
same,inhibition,"[2]; measured here: combination with BGB at IC20, at 0.5 µM",-35.5%
same,inhibition,"[2]; measured here: combination with cisplatin at IC20, at 0.5 µM",-103%
same,inhibition,[3]; at 0.5 µM,4.79% (inactive)
same,inhibition,"[3]; measured here: combo with BGB at IC20, at 0.5 µM",10.7%
same,inhibition,"[3]; measured here: combo with cisplatin at IC20, at 0.5 µM",11.6%
same,inhibition,[4]; at 0.5 µM,2.5% (inactive)
same,inhibition,"[4]; measured here: inhibition with BGB combination, at 0.05 µM",-5.21%
same,inhibition,"[4]; measured here: inhibition with cisplatin combination, at 0.05 µM",-17.2%
same,inhibition,[5]; at 0.5 µM,-8.8% (inactive)
same,inhibition,[5]; [16],-21.4%
same,inhibition,[5]; [17],-15.8%
same,inhibition,[6]; at 0.5 µM,-5.02% (inactive)
same,inhibition,"[6]; measured here: BGB combination, at 0.5 µM",-15%
same,inhibition,"[6]; measured here: BGB combination, at 5 µM",-20.2%
same,inhibition,"[6]; measured here: cisplatin combination, at 0.5 µM",-1.15%
same,inhibition,"[6]; measured here: cisplatin combination, at 5 µM",-18.2%
same,inhibition,"[7]; BGB combination, concentration series, at 5 µM",11.1%
same,inhibition,[7]; at 0.5 µM,0.09% (inactive)
same,inhibition,"[7]; cisplatin combination, concentration series, at 5 µM",-4.56%
same,inhibition,[8],12.5% (inactive)
same,inhibition,[8]; measured here: combo with BGB IC20,-1.33%
same,inhibition,[8]; measured here: combo with cisplatin IC20,21.8%
same,inhibition,[9]; at 0.5 µM,-14% (inactive)
same,inhibition,"[9]; cisplatin combination, at 0.5 µM",-49.4%
same,inhibition,"[9]; cisplatin combination, at 5 µM",-11.8%
same,inhibition,"[9]; measured here: BGB IC40 combination 0.05 uM, at 0.05 µM",-51.7%
same,inhibition,"[9]; single agent, at 5 µM",12.2%
same,inhibition,[10]; at 0.5 µM,-16.1% (inactive)
same,inhibition,"[10]; cisplatin combo, at 5 µM",-26.7%
same,inhibition,"[10]; measured here: BGB IC40 combination, at 0.05 µM",-1.26%
same,inhibition,[10]; [16],-25.5%
same,inhibition,"[10]; single agent, at 5 µM",-13.2%
same,inhibition,[11]; at 0.5 µM,0.67% (inactive)
same,inhibition,"[11]; measured here: with BGB IC20 combination, at 0.5 µM",-3.84%
same,inhibition,"[11]; measured here: with cisplatin IC20 combination, at 0.5 µM",1.34%
same,inhibition,"[11]; single agent, at 0.05 µM",-24.3%
same,inhibition,"[11]; single agent, at 5 µM",-5.49%
CCOC(=O)C12CC1/C(=N\O)c1ccccc1O2 (configuration not stated),inhibition,[12],0% (inactive)
same,fluorescence ratio (interference),[13],1 (inactive)
COc1ccc(OC)c2c(=S)c3ccccc3[nH]c12,liver cell % of control,[14],97.2%
same,parasite % of control,[14],125% (inactive)
CN(C)C(=O)n1nnnc1Cc1ccc(-c2ccccc2)cc1,inhibition,[12],-2% (inactive)
same,fluorescence ratio (interference),[13],1 (inactive)
CS(=O)(=O)c1cccc(CNc2nc(Nc3ccc4c(c3)CCC(=O)N4)ncc2C(F)(F)F)c1,outcome,[15],inactive
COc1cc2nc(N3CCCN(C)CC3)nc(NC3CCN(Cc4ccccc4)CC3)c2cc1OC,inhibition,[12],3% (inactive)
same,fluorescence ratio (interference),[13],1 (inactive)
same,outcome,[15],inactive
NC(=O)c1ccc(N(C(N)=O)c2c(F)cccc2F)nc1-c1ccc(F)cc1F,liver cell % of control,[14],98.2% and 93.2% and 92%
same,parasite % of control,[14],55.7% (inactive) and 44.1% (inactive) and 51.8% (inactive)
Cc1cccc(-c2[nH]ncc2-c2ccc3ncccc3n2)n1,liver cell % of control,[14],102%
same,parasite % of control,[14],87.4% (inactive)
same,outcome,[15],inactive
